Measured values from the supplement of paper PMC12645437, “Orthogonal IMiD-Degron Pairs Induce Selective Protein Degradation in Cells” (ACS Chemical Biology, 2025).
Over roughly 8,300 sequences, “log2 fold change of degron read counts, EGFP-low vs EGFP+ sorted cells (limma voom), compound-induced degradation” has its median near -1.1; the highest 2% begin near 3.2. The list comes from a sample in which the highest values are over-represented; it also holds similar and randomly drawn sequences.

Target: T1, CRBN, Q96SW2
T1 chain: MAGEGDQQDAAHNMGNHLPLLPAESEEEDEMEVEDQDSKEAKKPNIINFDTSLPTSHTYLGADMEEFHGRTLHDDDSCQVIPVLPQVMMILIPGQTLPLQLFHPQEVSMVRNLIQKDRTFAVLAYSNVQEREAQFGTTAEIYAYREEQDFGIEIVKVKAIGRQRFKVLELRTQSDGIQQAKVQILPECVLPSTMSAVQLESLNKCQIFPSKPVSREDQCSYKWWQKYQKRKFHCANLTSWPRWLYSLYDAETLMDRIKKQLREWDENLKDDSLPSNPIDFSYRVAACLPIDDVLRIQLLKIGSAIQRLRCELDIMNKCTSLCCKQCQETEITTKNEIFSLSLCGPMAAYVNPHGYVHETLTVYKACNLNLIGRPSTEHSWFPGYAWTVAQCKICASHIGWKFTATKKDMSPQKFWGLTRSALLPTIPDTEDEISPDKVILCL
Assay: log2 fold change of degron read counts, EGFP-low vs EGFP+ sorted cells (limma voom), compound-induced degradation; higher = more compound-induced degradation of the degron-EGFP fusion; degrons are variants of IKZF1/3 zinc finger 2; compound dose not given here
Conditions: Jurkat, 18 h
Experimental: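 Pooled library of 8380 IKZF3 ZF2 degron mutants (positions 146-167 varied within the IKZF3 130-189 degron; only the varied core is printed, flanks not printed) fused to EGFP with IRES-mCherry, lentivirally expressed in Jurkat cells. mCherry+ cells were treated with one IMiD compound for 18 h (dose not stated) and FACS-sorted into EGFP-low and EGFP+ populations. Degron sequences were counted by NGS, and log2FC (EGFP-low vs EGFP+) was estimated by limma voom over 3 biological replicates.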

[1] = compound: compound 19 (5-tert-butyl-thalidomide)
[2] = compound: compound 22 (5-morpholino-thalidomide)
[3] = compound: compound 33 (diphenyl IMiD analogue)
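Further: pooled lentiviral library of zinc finger degron-EGFP fusions in mCherry-positive Jurkat cells, FACS-sorted after compound exposure, with degron abundance counted by next-generation sequencing.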

Row | Sequence | log2 fold change of degron read counts [1] | log2 fold change of degron read counts [2] | log2 fold change of degron read counts [3] | log2 fold change of degron read counts (compound: thalidomide)
1 | FVCEICGHLFTQKGNLLRHIKL [46F_47V_49E_50I_52G_53H_54L_55F_67L_, Q9UKT9] | -3.22 | -3.09 | -2.38 | -2.39
2 | FECNICGALFTQKGNLLRHIKL [46F_47E_49N_50I_52G_53A_54L_55F_67L_, Q9UKT9] | -3.14 | -2.25 | -0.0305 | 0.62
3 | FQCDVCGAFFTQKGNLLRHIKL [46F_47Q_49D_50V_52G_53A_54F_55F_67L_, Q9UKT9] | -2.75 | -1.91 | -0.307 | 0.0287
4 | FYCDQCGAQFTQKGNLLRHIKL [46F_47Y_49D_50Q_52G_53A_54Q_55F_67L_, Q9UKT9] | 0.267 | 1.09 | -0.551 | -2.11
5 | LCCPICGFYCTQKGNLLRHIKL [46L_47C_49P_50I_52G_53F_54Y_55C_67L_, Q9UKT9] | 1.68 | 2.29 | 3.16 | 3.24
6 | LGCPICGFYCTQKGNLLRHIKL [46L_47G_49P_50I_52G_53F_54Y_55C_67L_, Q9UKT9] | 3.53 | 2.7 | 2.46 | 2.1
7 | LWCPICGFYCTQKGNLLRHIKL [46L_47W_49P_50I_52G_53F_54Y_55C_67L_, Q9UKT9] | 2.78 | 3.23 | 2.86 | 2
8 | LQCPICGFYCTQKGNLLRHIKL [46L_47Q_49P_50I_52G_53F_54Y_55C_67L_, Q9UKT9] | 1 | 1.74 | 2.07 | 3.47
9 | LSCPICGFYCTQKGNLLRHIKL [46L_47S_49P_50I_52G_53F_54Y_55C_67L_, Q9UKT9] | 2.68 | 2.68 | 2.92 | 2.93
10 | LHCPICGFYCTQKGNLLRHIKL [46L_47H_49P_50I_52G_53F_54Y_55C_67L_, Q9UKT9] | 2.56 | 2.82 | 2.85 | 2.7
11 | LVCPICGFYCTQKGNLLRHIKL [46L_47V_49P_50I_52G_53F_54Y_55C_67L_, Q9UKT9] | 1.01 | 2.39 | 2.2 | 2.84
12 | LACPICGFYCTQKGNLLRHIKL [46L_47A_49P_50I_52G_53F_54Y_55C_67L_, Q9UKT9] | 3.56 | 2.79 | 2.52 | 2.89
13 | LICPICGFYCTQKGNLLRHIKL [46L_47I_49P_50I_52G_53F_54Y_55C_67L_, Q9UKT9] | 0.5 | 1.72 | 1.99 | 2.39
14 | LMCPICGFYCTQKGNLLRHIKL [46L_47M_49P_50I_52G_53F_54Y_55C_67L_, Q9UKT9] | 0.482 | 1.27 | 2.88 | 2.19
15 | LDCPICGFYCTQKGNLLRHIKL [46L_47D_49P_50I_52G_53F_54Y_55C_67L_, Q9UKT9] | -0.0305 | -0.355 | 1.46 | 2.28
16 | LFCPICGFYCTQKGNLLRHIKL [46L_47F_49P_50I_52G_53F_54Y_55C_67L_, Q9UKT9] | 2.88 | 2.73 | 2.34 | 1.76
17 | LYCEICGFGCTQKGNLLRHIKL [46L_47Y_49E_50I_52G_53F_54G_55C_67L_, Q9UKT9] | 2.73 | 2.15 | 1.33 | 0.286
18 | FVCNQCGRWFTQKGNLLRHIKL [46F_47V_49N_50Q_52G_53R_54W_55F_67L_, Q9UKT9] | -2.52 | -2.06 | -2.42 | -1.9
19 | FDCNVCGAKFTQKGNLLRHIKL [46F_47D_49N_50V_52G_53A_54K_55F_67L_, Q9UKT9] | -1.36 | -2.41 | -2.78 | -0.891
20 | LNCPICGFYCTQKGNLLRHIKL [46L_47N_49P_50I_52G_53F_54Y_55C_67L_, Q9UKT9] | 1.76 | 1.72 | 1.52 | 2.04
21 | LKCPICGFYCTQKGNLLRHIKL [46L_47K_49P_50I_52G_53F_54Y_55C_67L_, Q9UKT9] | -0.431 | -0.605 | -1.14 | 0.828
22 | LYCPICGFYCTQKGNLLRHIKL [46L_47Y_49P_50I_52G_53F_54Y_55C_67L_, Q9UKT9] | 3.22 | 3.11 | 2.72 | 1.82
23 | LTCPICGFYCTQKGNLLRHIKL [46L_47T_49P_50I_52G_53F_54Y_55C_67L_, Q9UKT9] | 1.69 | 2.58 | 2.93 | 3.24
24 | LECPICGFYCTQKGNLLRHIKL [46L_47E_49P_50I_52G_53F_54Y_55C_67L_, Q9UKT9] | 0.407 | 0.1 | 2.47 | 3.34
25 | LLCPICGFYCTQKGNLLRHIKL [46L_47L_49P_50I_52G_53F_54Y_55C_67L_, Q9UKT9] | 0.305 | 0.574 | 1.63 | 1.96
26 | FCCEICGHIFTQKGNLLRHIKL [46F_47C_49E_50I_52G_53H_54I_55F_67L_, Q9UKT9] | -2.19 | -2.44 | -1.42 | -1.61
27 | FLCNQCGRTFTQKGNLLRHIKL [46F_47L_49N_50Q_52G_53R_54T_55F_67L_, Q9UKT9] | -2.4 | -2.94 | -3.37 | -2.18
28 | FNCPQCGANFTQKGNLLRHIKL [46F_47N_49P_50Q_52G_53A_54N_55F_67L_, Q9UKT9] | -1.43 | -2.18 | -1.52 | -2.31
